# In all, about 5,500 compounds went through this assay and about 2,000 (36%) were called active. About 18% were inconclusive and are not listed. The list shows a part of the results. Values without a mark were called inactive. No stated cut-off is given here; in the data, active means normalized growth mostly below about 0.91 (no sharp cut-off); inconclusive means no clear call, values can overlap the other calls; inactive means mostly above about 0.92.
# Experiment: chemical genetic growth profiling, strain panel (AID 1159580);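 further: tested at 20 µM; growth read once vehicle control cultures reached saturation at 30 °C; 1 = growth at the plate median or of vehicle wells; lower values mean less growth of the strain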
# Conditions: growth OD
smiles,measurement,setting,value
CC(CN(C)C)CN1c2ccccc2Sc2ccccc21 (configuration not stated),normalized growth,"S. cerevisiae deletion strains, locus YJR075W, strain HOC1, hits give low values",0.986
same,normalized growth,"S. cerevisiae deletion strains, locus YKL009W, strain mrt4, hits give low values",0.99
same,normalized growth,"S. cerevisiae deletion strains, locus YKL068W, hits give low values",0.981
same,normalized growth,"S. cerevisiae deletion strains, locus YKL085W, strain MDH1 (second series), hits give low values",1.01
same,normalized growth,"S. cerevisiae deletion strains, locus YKL085W, strain MDH1, hits give low values",1.01
same,normalized growth,"S. cerevisiae deletion strains, locus YKL160W, strain elf1, hits give low values",1.01
same,normalized growth,"S. cerevisiae deletion strains, locus YKL190W, strain CNB1, hits give low values",0.999
same,normalized growth,"S. cerevisiae deletion strains, locus YKR001C, strain vps1, hits give low values",0.991
same,normalized growth,"S. cerevisiae deletion strains, locus YKR026C, strain gcn3, hits give low values",1.02
same,normalized growth,"S. cerevisiae deletion strains, locus YKR091W, strain srl3, hits give low values",1.02
same,normalized growth,"S. cerevisiae deletion strains, locus YLL001W, strain dnm1, hits give low values",1.02
same,normalized growth,"S. cerevisiae deletion strains, locus YLL026W, hits give low values",1.02
same,normalized growth,"S. cerevisiae deletion strains, locus YLL041C, strain sdh2, hits give low values",1.01
same,normalized growth,"S. cerevisiae deletion strains, locus YLR027C, strain aat2, hits give low values",1.02
same,normalized growth,"S. cerevisiae deletion strains, locus YLR039C, strain RIC1, hits give low values",1.34 [resistant] (active)
same,normalized growth,"S. cerevisiae deletion strains, locus YLR058C, strain SHM2, hits give low values",0.985
same,normalized growth,"S. cerevisiae deletion strains, locus YLR102C, strain apc9, hits give low values",0.993
same,normalized growth,"S. cerevisiae deletion strains, locus YLR113W, strain HOG1, hits give low values",0.988
same,normalized growth,"S. cerevisiae deletion strains, locus YLR221C, strain rsa3, hits give low values",1.02
same,normalized growth,"S. cerevisiae deletion strains, locus YLR258W, strain gsy2, hits give low values",1.02
same,normalized growth,"S. cerevisiae deletion strains, locus YLR262C, strain YPT6 (second series), hits give low values",1.1
same,normalized growth,"S. cerevisiae deletion strains, locus YLR262C, strain YPT6, hits give low values",1.44 [resistant] (active)
same,normalized growth,"S. cerevisiae deletion strains, locus YLR268W, strain sec22, hits give low values",0.918
same,normalized growth,"S. cerevisiae deletion strains, locus YLR320W, strain mms22, hits give low values",1.01
same,normalized growth,"S. cerevisiae deletion strains, locus YLR330W, strain CHS5, hits give low values",0.999
same,normalized growth,"S. cerevisiae deletion strains, locus YLR342W, strain FKS1 (second series), hits give low values",0.888
same,normalized growth,"S. cerevisiae deletion strains, locus YLR342W, strain FKS1, hits give low values",1.03
same,normalized growth,"S. cerevisiae deletion strains, locus YLR357W, strain rsc2, hits give low values",1.04
same,normalized growth,"S. cerevisiae deletion strains, locus YLR370C, strain arc18, hits give low values",1.02
same,normalized growth,"S. cerevisiae deletion strains, locus YLR371W, strain rom2, hits give low values",0.994
same,normalized growth,"S. cerevisiae deletion strains, locus YLR384C, strain iki3, hits give low values",1.02
same,normalized growth,"S. cerevisiae deletion strains, locus YLR418C, strain cdc73, hits give low values",0.874
same,normalized growth,"S. cerevisiae deletion strains, locus YML016C, strain PPZ1, hits give low values",0.992
same,normalized growth,"S. cerevisiae deletion strains, locus YML032C, strain rad52, hits give low values",0.968
same,normalized growth,"S. cerevisiae deletion strains, locus YML120C, strain ndi1, hits give low values",0.998
same,normalized growth,"S. cerevisiae deletion strains, locus YML124C, strain tub3, hits give low values",0.995
same,normalized growth,"S. cerevisiae deletion strains, locus YMR058W, strain fet3, hits give low values",1.01
same,normalized growth,"S. cerevisiae deletion strains, locus YMR078C, strain ctf18, hits give low values",0.985
same,normalized growth,"S. cerevisiae deletion strains, locus YMR125W, strain sto1, hits give low values",1.02
same,normalized growth,"S. cerevisiae deletion strains, locus YMR129W, hits give low values",1.02
same,normalized growth,"S. cerevisiae deletion strains, locus YMR205C, strain PFK2, hits give low values",1.03
same,normalized growth,"S. cerevisiae deletion strains, locus YMR223W, strain ubp8, hits give low values",0.98
same,normalized growth,"S. cerevisiae deletion strains, locus YMR231W, strain pep5, hits give low values",1.03
same,normalized growth,"S. cerevisiae deletion strains, locus YMR263W, strain SAP30, hits give low values",0.978
same,normalized growth,"S. cerevisiae deletion strains, locus YMR307W, strain GAS1, hits give low values",1.03
same,normalized growth,"S. cerevisiae deletion strains, locus YNL067W, strain RPL9B, hits give low values",0.967
same,normalized growth,"S. cerevisiae deletion strains, locus YNL071W, strain lat1, hits give low values",1.02
same,normalized growth,"S. cerevisiae deletion strains, locus YNL128W, strain TEP1, hits give low values",0.988
same,normalized growth,"S. cerevisiae deletion strains, locus YNL153C, strain GIM3, hits give low values",0.953
same,normalized growth,"S. cerevisiae deletion strains, locus YNL183C, strain NPR1, hits give low values",0.948
same,normalized growth,"S. cerevisiae deletion strains, locus YNL209W, strain ssb2, hits give low values",1.02
same,normalized growth,"S. cerevisiae deletion strains, locus YNL233W, strain BNI4, hits give low values",0.969
same,normalized growth,"S. cerevisiae deletion strains, locus YNL248C, strain rpa49, hits give low values",1.02
same,normalized growth,"S. cerevisiae deletion strains, locus YNL250W, strain rad50, hits give low values",0.985
same,normalized growth,"S. cerevisiae deletion strains, locus YNL271C, strain bni1, hits give low values",0.992
same,normalized growth,"S. cerevisiae deletion strains, locus YNL298W, strain CLA4, hits give low values",0.991
same,normalized growth,"S. cerevisiae deletion strains, locus YNL307C, strain MCK1, hits give low values",0.974
same,normalized growth,"S. cerevisiae deletion strains, locus YNL322C, strain KRE1 (second series), hits give low values",1.04
same,normalized growth,"S. cerevisiae deletion strains, locus YNL322C, strain KRE1, hits give low values",0.998
same,normalized growth,"S. cerevisiae deletion strains, locus YNR049C, strain mso1, hits give low values",1.04
same,normalized growth,"S. cerevisiae deletion strains, locus YNR052C, strain pop2, hits give low values",0.974
same,normalized growth,"S. cerevisiae deletion strains, locus YOL006C, strain TOP1, hits give low values",0.922
same,normalized growth,"S. cerevisiae deletion strains, locus YOL012C, strain htz1",0.837
same,normalized growth,"S. cerevisiae deletion strains, locus YOL147C, strain pex11, hits give low values",0.996
same,normalized growth,"S. cerevisiae deletion strains, locus YOR001W, strain rrp6, hits give low values",1.01
same,normalized growth,"S. cerevisiae deletion strains, locus YOR061W, strain CKA2, hits give low values",0.996
same,normalized growth,"S. cerevisiae deletion strains, locus YOR069W, strain VPS5, hits give low values",0.984
same,normalized growth,"S. cerevisiae deletion strains, locus YOR070C, strain gyp1, hits give low values",1.02
same,normalized growth,"S. cerevisiae deletion strains, locus YOR080W, strain dia2, hits give low values",1.02
same,normalized growth,"S. cerevisiae deletion strains, locus YOR083W, strain WHI5, hits give low values",0.987
same,normalized growth,"S. cerevisiae deletion strains, locus YOR106W, strain vam3, hits give low values",1.05
same,normalized growth,"S. cerevisiae deletion strains, locus YOR136W, strain idh2, hits give low values",0.987
same,normalized growth,"S. cerevisiae deletion strains, locus YOR144C, strain elg1, hits give low values",0.993
same,normalized growth,"S. cerevisiae deletion strains, locus YOR184W, strain ser1, hits give low values",1.02
same,normalized growth,"S. cerevisiae deletion strains, locus YOR231W, strain MKK1, hits give low values",0.997
same,normalized growth,"S. cerevisiae deletion strains, locus YOR265W, strain rbl2, hits give low values",1.03
same,normalized growth,"S. cerevisiae deletion strains, locus YOR270C, strain vph1, hits give low values",1.08
same,normalized growth,"S. cerevisiae deletion strains, locus YOR290C, strain snf2, hits give low values",1.02
same,normalized growth,"S. cerevisiae deletion strains, locus YOR316C, strain cot1, hits give low values",0.992
same,normalized growth,"S. cerevisiae deletion strains, locus YPL051W, strain arl3, hits give low values",0.996
same,normalized growth,"S. cerevisiae deletion strains, locus YPL055C, strain LGE1, hits give low values",0.992
same,normalized growth,"S. cerevisiae deletion strains, locus YPL078C, strain atp4, hits give low values",1.01
same,normalized growth,"S. cerevisiae deletion strains, locus YPL106C, strain sse1, hits give low values",1.03
same,normalized growth,"S. cerevisiae deletion strains, locus YPL240C, strain hsp82, hits give low values",0.997
same,normalized growth,"S. cerevisiae deletion strains, locus YPL241C, strain CIN2, hits give low values",0.999
same,normalized growth,"S. cerevisiae deletion strains, locus YPL256C, strain CLN2, hits give low values",0.99
same,normalized growth,"S. cerevisiae deletion strains, locus YPR119W, strain clb2, hits give low values",0.997
same,normalized growth,"S. cerevisiae deletion strains, locus YPR141C, strain kar3, hits give low values",0.983
same,normalized growth,"S. cerevisiae deletion strains, locus YPR163C, strain tif3, hits give low values",0.966
same,normalized growth,"S. cerevisiae deletion strains, locus YPR167C, strain met16, hits give low values",0.99
same,normalized growth,"S. cerevisiae deletion strains, strain wtn01, hits give low values",0.968
same,normalized growth,"S. cerevisiae strains, strain wild type, hits give low values",0.992

# — PubChem BioAssay AID1159580 (chemical genetic matrix, 2015)
